# Screening results deposited in PubChem BioAssay by several laboratories.
# The list is not random: actives were taken first. Their share in the collection is about 2.8%.
# CF NFkB inh = blocks PAF-induced NF-kB reporter in cystic fibrosis cells; KKLEB NF-kB-GFP reporter, GFP fluorescence overnight; hit rate 0.86% among 360,000; AID 588850; inhibition, % at 5 µM;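 active means at least 50% inhibition at 5 µM, scaled per plate between neutral and stimulator controls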;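 further: PAF is a Pseudomonas aeruginosa culture filtrate used as stimulus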
# HIF-2a block = HIF-2a inhibition. hit rate 0.72% among 360,000. inhibition, % at 18.8 µM. 786-0 RCC cells HIF-2a reporter, luciferase luminescence, overnight;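 active means inhibition of the luminescence signal of 40% or more relative to plate controls, in a single-dose primary screen at 18.75 µM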
# TRPM1 prom inh = reduces MITF-dependent TRPM1 promoter luciferase signal; SK-MEL-5 TRPM1 promoter luciferase, 24 h; inhibition, % at 12.5 µM; hit rate 0.83% among 330,000;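 active means mean inhibition across replicates of 60% or more, whatever share of single replicates reaches that level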
# Shn3 inh set2 = reduces Shn3 3'UTR luciferase signal in osteoblasts. Clone20 osteoblast Shn3 3'UTR firefly luciferase, 24 h. inhibition, % at 12.5 µM. hit rate 0.52% among 360,000. AID 588674;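 active means mean inhibition of at least 75% with every replicate also reaching 75%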
# Peg3 prom inh = inhibitors of Peg3 promoter; inhibition, % at 20 µM; hit rate 1.7% among 360,000; HeLa PEG-Prom luciferase reporter, luminescence, overnight;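 active means inhibition of at least 50% at 20 µM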
# KKLEB tox = reduces viability of KKLEB cystic fibrosis airway cells; hit rate 0.36% among 360,000; KKLEB CF airway cells viability, ATPlite luminescence, overnight; active compounds read low; cells stimulated with P. aeruginosa culture filtrate; activity change (cytotoxicity), % at 5 µM;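 active means corrected activity change at or below -50% at 5 µM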
# Numbers stand for hits; – = inactive; · = no result shown.
SMILES,CF NFkB inh,HIF-2a block,TRPM1 prom inh,Shn3 inh set2,Peg3 prom inh,KKLEB tox
CCN(CC)CCCN(C(=O)c1ccco1)c1nc(-c2ccc(C)cc2)cs1,–,–,–,–,57,–
COc1cc(C(=O)NC(=S)NNC(=O)c2cnccn2)cc(OC)c1OC,–,–,–,89,–,–
O=C1C(C2=NC(c3ccccn3)C3C(=O)N(c4ccc(OC(F)(F)F)cc4)C(=O)C23)=C(O)c2ccccc21 (stereo not drawn),–,–,75.0,–,–,–
COc1ccccc1-c1cc(C(F)(F)F)nc(S(=O)(=O)CCCC(=O)Nc2cc(C)on2)n1,85.7,72.7,95.8,96.7,105.6,-65.8
O=C1C(Nc2ccccc2)=C(N2CCCCC2)C(=O)c2ccccc21,–,–,75,–,–,–
O=C(NCCNC(=O)c1cc(Cl)ccc1Cl)c1ccccn1,–,–,–,–,–,–
C=CCN1C(=O)/C(=C\c2cc(Br)c(OCc3ccccn3)c(OC)c2)SC1=S,50,–,–,–,–,–
CCOc1cc(/C=C2/C(=O)ON=C2C)cc(Br)c1O,–,–,–,–,–,–
COCCN1C[C@@H](CO)O[C@@H](n2cnc3c(N4CCCC4)ncnc32)C1,–,–,·,–,–,–
C[C@@H]1COC(=O)[C@H](Cc2ccc(F)cc2)C/C=C\C[C@@H](CC(=O)N[C@H](CO)Cc2ccccc2)C(=O)N1,–,–,–,–,–,–
C=CCOC(=O)C1=C(C)N=C2SCCC(=O)N2C1c1cccs1 (stereo not drawn),–,–,–,92.3,–,–
CCn1c(CNC(=O)c2cccnc2)cc2ccccc21,–,–,–,–,74,–
CCC(C)(C)C1CCc2[nH]nc(C(=O)NCCCNC(=O)OC(C)(C)C)c2C1 (stereo not drawn),–,–,–,–,–,–
COC(=O)c1ccc2nc(-c3ccc(S(C)(=O)=O)cc3)cn2c1,–,–,–,–,–,–
COc1ccc(NC(=O)Cn2c(=O)n(-c3ccc(CC(=O)NCc4ccco4)cc3)c(=O)c3ccccc32)cc1,–,–,71,–,–,–
O=C(CSc1nnc(NC(=O)c2ccc(F)cc2F)s1)NC1CC1,–,–,–,–,–,–
CCCC(=O)NC(c1ccco1)c1cc(Cl)c2cccnc2c1O (stereo not drawn),–,–,–,–,69,–
CCCCN(C(=O)c1cc(-c2ccc(F)cc2)nc2ccccc12)c1c(N)n(CCCC)c(=O)[nH]c1=O,–,–,69.5,–,–,–
CN(C)c1ccc2nc3ccc(=O)cc-3sc2c1,52,–,·,–,–,–
Cc1nc2sc(C(=O)Nc3ccccc3Cc3ccccc3)c(C)c2c(=O)[nH]1,–,–,–,–,–,–
O=C(c1cnn(C(=O)CN2CCCC2=O)c1)c1ccccc1O,–,–,–,–,–,–
COc1ccc(CCNC(=O)c2nnn(-c3ccc4c(c3)OCCO4)c2N)cc1OC,–,51,–,–,–,–
Cc1cc(O)c(C(C[N+](=O)[O-])c2ccc(Cl)cc2)c(=O)o1 (stereo not drawn),–,–,–,–,–,–
Cc1noc2ncnc(Sc3ccc(Br)cc3)c12,–,–,–,–,99,–
CC(C)[C@@H]1Cc2[nH][nH]c(=O)c2[C@H](C(C)C)O1,·,–,·,·,·,·
SMILES,CF NFkB inh,HIF-2a block,TRPM1 prom inh,Shn3 inh set2,Peg3 prom inh,KKLEB tox
Cc1cccc(C)c1N/C=C/c1onc(C)c1[N+](=O)[O-],–,–,–,–,–,–
CCOC(=O)C1(Cc2cccc(OC)c2)CCN(C/C=C/c2ccc(OC)cc2)CC1,–,–,–,88.0,–,–
COc1ccc(/C=C/c2ccc3ccccc3[n+]2C)cc1OC,–,–,–,92.1,–,–
CC(C)C[C@H]1CN([C@@H](CC(C)C)CN2CCCC2CN2C(=S)NC[C@@H]2Cc2ccc(O)cc2)C(=S)N1CC1CCCCC1 (stereo partly drawn),–,–,–,–,72,–
CC(/C=C1\SC(=S)N(c2ccc(C(=O)O)cc2)C1=O)=C\c1ccccc1,–,51,–,–,–,–
Cc1c(Cl)cccc1Nc1n[nH]c(=S)s1,–,–,–,–,101.1,–
CCN(CC)c1nc(C#N)nc(N(CC)CC)n1,–,–,–,–,–,–
CC(=O)c1ccc(Nc2nc(C(N)C3CCCCC3)cs2)cc1 (stereo not drawn),–,–,·,–,–,–
CC1CCCC(NCC(O)COC(c2ccc(F)cc2)c2ccc(F)cc2)C1C (stereo not drawn),–,–,85.5,–,104.3,–
COc1cc(NC(=O)c2cc3ccccc3cc2O)c(OC)cc1Cl,50,–,–,–,–,-55
O=C(NS(=O)(=O)Oc1cccc(Cl)c1Cl)OC[C@@H]1CCCN2CCCCC12 (stereo partly drawn),–,–,–,–,–,–
Cc1ccc(CN2CCCC2(C)C(=O)NC(C)C)cc1 (stereo not drawn),–,–,·,–,–,–
CCOc1ccc(OCc2ccc(C(=O)N/N=C(\C)c3ccccn3)cc2)cc1,–,–,–,91.5,–,–
CCc1ccc(/C=C2\SC(=S)N(CCC(=O)N3CCN(C)CC3)C2=O)cc1,–,–,–,–,–,–
CCOC(=O)/C=c1\s/c(=C\c2ccc3cc(OC)ccc3c2)c(=O)n1CC(=O)NCC1CCCO1 (stereo not drawn),–,–,68,–,61,–
COc1cc(-c2cc3nc(NCCc4ccncc4)ccn3n2)cc(OC)c1OC,–,–,·,–,–,–
Cc1cc(C)c(OCCCCNCc2ccccc2)c(Cl)c1,–,–,–,–,53,–
CCCCC(CC)CN=C(N)NC(N)=NCCCCCCN=C(N)NC(N)=NCC(CC)CCCC (stereo not drawn),52,98,110,97,103,–
O=C(N[C@@H]1C/C=C\C[C@H](CC(=O)N(CCO)Cc2ccccc2)C(=O)NC[C@@H](c2ccccc2)OC1=O)OCC1c2ccccc2-c2ccccc21,–,–,–,90,–,–
O=C(NC(Cc1ccccc1)C(=O)O)/C(=C/c1ccc(F)cc1)NC(=O)c1ccccc1 (stereo not drawn),–,–,–,–,–,–
Cc1ccc2c(c1)N(CC(=O)NCCCN1C(C)CCCC1C)C(=O)c1cccnc1O2 (stereo not drawn),–,–,·,–,–,–
O=C(N[C@@H]1C/C=C\C[C@@H](CC(=O)N(CCO)Cc2ccccc2)C(=O)NC[C@H](c2ccccc2)OC1=O)OCC1c2ccccc2-c2ccccc21,–,–,–,88,–,–
CCOc1ccc(C(Nc2cccnc2)c2cc(Cl)c3cccnc3c2O)cc1 (stereo not drawn),–,–,–,–,–,–
CCNC(=O)COc1ccc(/C=C2\COc3ccccc3C2=O)cc1OC,–,–,–,–,71,–
CCCCCc1cc(=O)oc2c(C(CCN3CCCC(C)C3)c3ccc(N(C)C)cc3)c(OC)cc(OC)c12 (stereo not drawn),–,–,–,–,94,–
COc1ccc(CC2=CC(=O)c3ccccc3C2=O)cc1,52,–,–,89,–,–
O=C(c1ccc(NC(=O)C(c2ccccc2)c2ccccc2)cc1)c1ccc(C(=O)O)c(C(=O)O)c1,–,–,–,–,–,–
C[C@@H](C[C@@H](O)[C@H](O)C(C)(C)O)[C@@H]1CC[C@]2(C)C3=CC[C@H]4C(C)(C)C(=O)CC[C@]4(C)[C@H]3CC[C@@]12C,–,–,–,92.1,–,–
O=C1N=C(N2CCOCC2)S/C1=C/c1cc2c(cc1[N+](=O)[O-])OCO2,–,–,–,–,–,–
COc1ccc(OC)c(S(=O)(=O)N2CCCC(C(=O)N3CCCCCC3)C2)c1 (stereo not drawn),–,–,–,–,–,–
